Holding throughout (assay): NCI-60 one-dose screen, 48 h (100 = growth as untreated, 0 = no growth, -100 = all killed)
One assay relates to HCT-15 colon. The settings on record: 10 µM.
In another assay the test system is HT29 colon. The settings on record: 10 µM.
Another assay has as its system SNB-75 CNS. The settings on record: 10 µM.
The next assay has as its system SNB-19 CNS. The settings on record: 10 µM.
The subject of a further assay is U251 CNS. The settings on record: 10 µM.
The test system of another assay is PC-3 prostate. The settings on record: 10 µM.
For a further assay, the system named is SK-MEL-5 melanoma. The settings on record: 10 µM.
Another assay has as its system UACC-62 melanoma. The settings on record: 10 µM unless noted.
In a further assay the test system is LOX IMVI melanoma. The settings on record: 10 µM.
The test system of another assay is SK-MEL-28 melanoma. The settings on record: 10 µM.

Here are results for 14 compounds from PubChem BioAssay (NCI).

Molecules are shown by their SMILES. This is part of a sample that, as a whole, favours compounds with a hit. Of some 83,000 tested, about 20% had one in any assay.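 Growth was measured after 48 h exposure to one concentration of compound in 96-well plates. Values under 10 count as active.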 A number with no mark means an inactive call. Activity calls are given as the source filed them.

On to `COc1cc(C2NC(=O)C(C#N)=C(Nc3cccc(C)c3)S2)ccc1O` (stereo not given), for which the growth is 111% in the assay with HCT-15 colon; 107% with HT29 colon; 89.6% with SNB-75 CNS; 102% with SNB-19 CNS; 103% in the assay on U251 CNS; 97.6% with PC-3 prostate. The growth in the assay on SK-MEL-5 melanoma was 101%; with UACC-62 melanoma it was 97.8%; in the assay with LOX IMVI melanoma, 99.1%; in the assay on SK-MEL-28 melanoma, 103%.
As for `O=c1[nH]cc(Cl)cc1O`, the growth in the assay with HCT-15 colon is 64.4%; in the assay on HT29 colon, 97.3%; in the assay with SNB-75 CNS, 93.1%; with SNB-19 CNS, 105%; in the assay with U251 CNS, 88.6%; in the assay on PC-3 prostate, 82.2%. The growth in the assay with SK-MEL-5 melanoma was 86.6%; in the assay with UACC-62 melanoma, 40.5%; in the assay on LOX IMVI melanoma, 65.5%; in the assay on SK-MEL-28 melanoma, 105%.
For `O=C1C=C(O)C(=O)C=C1O`, the growth with HCT-15 colon was 107%; with HT29 colon it was 105%; in the assay on SNB-75 CNS, 95.1%; with SNB-19 CNS it was 104%; with U251 CNS it was 104%; in the assay on PC-3 prostate it was 101%. The growth was 114% with SK-MEL-5 melanoma, 102% in the assay on UACC-62 melanoma, 98.9% in the assay on LOX IMVI melanoma and 114% in the assay on SK-MEL-28 melanoma.
With `COC(=O)/C=C1\Sc2cc(F)ccc2NC1=O`, the growth was 106% in the assay on HCT-15 colon; 97.8% in the assay with HT29 colon; 86.6% in the assay with SNB-75 CNS; 95% in the assay on SNB-19 CNS; 93.2% in the assay on U251 CNS; 92.2% in the assay with PC-3 prostate. Also, the growth in the assay with SK-MEL-5 melanoma was 104%; in the assay on UACC-62 melanoma, 88.8%; in the assay on LOX IMVI melanoma, 93.4%; with SK-MEL-28 melanoma, 129%.
`Cc1ccc(C(=O)N/N=C/c2ccc3c(c2)OCO3)cc1`: the growth was 91.6% in the assay with HCT-15 colon; 104% in the assay on HT29 colon; 95.8% with SNB-75 CNS; 96.7% in the assay on SNB-19 CNS; 101% in the assay on U251 CNS; 82.8% in the assay with PC-3 prostate. The growth in the assay on SK-MEL-5 melanoma was 100%; in the assay with UACC-62 melanoma, 76.3%; in the assay with LOX IMVI melanoma it was 89.1%; in the assay on SK-MEL-28 melanoma it was 107%.
For `COc1cccc(O)c1O`, the growth with HCT-15 colon is 38.4%; in the assay on HT29 colon, 104%; in the assay on SNB-75 CNS it was 56.3%; in the assay with SNB-19 CNS it was 65.1%; in the assay with U251 CNS, 65.1%; with PC-3 prostate it was 79.5%. Moreover, the growth in the assay on SK-MEL-5 melanoma is 55.9%; with UACC-62 melanoma, 45.5%; with LOX IMVI melanoma, 53.7%; in the assay with SK-MEL-28 melanoma, 74.1%.
With `CC1(C(=O)O)NC(C(=O)O)Cc2c1[nH]c1ccccc21` (stereo not given), the growth in the assay with HCT-15 colon is 110%; with HT29 colon, 109%; in the assay on SNB-75 CNS, 88.8%; in the assay with SNB-19 CNS, 108%; with U251 CNS it was 102%; with PC-3 prostate it was 87.4%. In addition, the growth in the assay with SK-MEL-5 melanoma is 104%; in the assay on UACC-62 melanoma, 100%; in the assay with LOX IMVI melanoma, 101%; with SK-MEL-28 melanoma it was 103%.
With `CC(=O)Cc1ccc(-c2ccccc2)cc1`, the growth is 103% in the assay on HCT-15 colon; 111% in the assay with HT29 colon; 98.5% in the assay on SNB-75 CNS; 101% in the assay with SNB-19 CNS; 98.3% in the assay on U251 CNS; 97.1% in the assay with PC-3 prostate. For the same compound, the growth was 98.7% with SK-MEL-5 melanoma, 87.5% in the assay on UACC-62 melanoma, 100% in the assay on LOX IMVI melanoma and 114% in the assay on SK-MEL-28 melanoma.
Consider `c1ccc(Cc2ccccc2)cc1`, for which the growth with HCT-15 colon is 99%; with HT29 colon, 118%; in the assay with SNB-75 CNS it was 98.9%; in the assay on SNB-19 CNS, 104%; in the assay on U251 CNS, 103%; in the assay with PC-3 prostate it was 82.8%. In addition, the growth in the assay with SK-MEL-5 melanoma was 116%; in the assay on UACC-62 melanoma it was 103%; in the assay with LOX IMVI melanoma it was 99.5%; in the assay on SK-MEL-28 melanoma it was 112%.
Regarding `O=C1OC(=O)C2C1C1(Cl)C(Cl)=C(Cl)C2(Cl)C2C(=O)OC(=O)C21` (stereo not given), the growth was 103% with HCT-15 colon; 104% in the assay with HT29 colon; 89.1% in the assay on SNB-75 CNS; 106% with SNB-19 CNS; 101% with U251 CNS; 97.9% in the assay on PC-3 prostate. In addition, the growth was 103% with SK-MEL-5 melanoma, 102% in the assay with UACC-62 melanoma, 98.4% with LOX IMVI melanoma and 107% in the assay on SK-MEL-28 melanoma.
Turning to `Cc1cc(N2CCC(N3CCCC3)CC2)nc(/N=C(\N)Nc2ccc(Cl)c(Cl)c2)n1`, the growth was -12.7% (active) in the assay on HCT-15 colon; -44.6% (active) in the assay on HT29 colon; -60.3% (active) in the assay with SNB-75 CNS; 90.7% in the assay on SNB-19 CNS; -71.8% (active) in the assay with U251 CNS; 82.6% in the assay with PC-3 prostate. The growth with SK-MEL-5 melanoma is -94% (active); in the assay on UACC-62 melanoma, -82.9% (active); in the assay with LOX IMVI melanoma it was -90.8% (active); with SK-MEL-28 melanoma, -75% (active).
Take `Cc1ccc(O)c(C(=O)c2ccccc2)c1`: the growth in the assay on HCT-15 colon was 104%; in the assay on HT29 colon it was 104%; with SNB-75 CNS it was 96.6%; in the assay on SNB-19 CNS it was 92.2%; in the assay on U251 CNS it was 105%; in the assay on PC-3 prostate, 101%. For the same compound, the growth was 105% with SK-MEL-5 melanoma, 96.6% in the assay on UACC-62 melanoma, 99.3% in the assay with LOX IMVI melanoma and 110% with SK-MEL-28 melanoma.
For `CN(C)/N=C/c1ccccc1O`, the growth was 100% with HCT-15 colon; 111% with HT29 colon; 87.8% with SNB-75 CNS; 97.8% in the assay on SNB-19 CNS; 95.4% in the assay on U251 CNS; 121% in the assay on PC-3 prostate. For the same compound, the growth was 103% in the assay on SK-MEL-5 melanoma, 98.4% with UACC-62 melanoma, 98.7% in the assay on LOX IMVI melanoma and 111% with SK-MEL-28 melanoma.
For `O=C(CCl)N1CCN(C/C=C/c2ccccc2)CC1`, the growth in the assay with HCT-15 colon was 86.3%; with HT29 colon it was 79.2%; with SNB-75 CNS, 92.6%; in the assay with SNB-19 CNS, 95.2%; in the assay on U251 CNS, 90.7%; in the assay with PC-3 prostate it was 89%. For the same compound, the growth with SK-MEL-5 melanoma was 86.6%; in the assay on UACC-62 melanoma it was 76.6%; in the assay with LOX IMVI melanoma, 2.58% (active); with SK-MEL-28 melanoma, 94.4%.
